According to ChEMBL document CHEMBL2218924, “A broad activity screen in support of a chemogenomic map for kinase signalling research and drug discovery” (Biochem J, 2013):

Columns and labels:
[1] = target: Protein kinase C eta type (Homo sapiens) (UniProt P24723); settings: at 1 µM
[2] = target: Protein kinase C eta type (Homo sapiens) (UniProt P24723); settings: at 10 µM
[3] = target: Protein kinase C theta type (Homo sapiens) (UniProt Q04759); settings: at 1 µM
[4] = target: Protein kinase C theta type (Homo sapiens) (UniProt Q04759); settings: at 10 µM
[5] = target: T1, Protein kinase C iota type (Homo sapiens) (UniProt P41743); settings: at 1 µM
T1 sequence (whole entry): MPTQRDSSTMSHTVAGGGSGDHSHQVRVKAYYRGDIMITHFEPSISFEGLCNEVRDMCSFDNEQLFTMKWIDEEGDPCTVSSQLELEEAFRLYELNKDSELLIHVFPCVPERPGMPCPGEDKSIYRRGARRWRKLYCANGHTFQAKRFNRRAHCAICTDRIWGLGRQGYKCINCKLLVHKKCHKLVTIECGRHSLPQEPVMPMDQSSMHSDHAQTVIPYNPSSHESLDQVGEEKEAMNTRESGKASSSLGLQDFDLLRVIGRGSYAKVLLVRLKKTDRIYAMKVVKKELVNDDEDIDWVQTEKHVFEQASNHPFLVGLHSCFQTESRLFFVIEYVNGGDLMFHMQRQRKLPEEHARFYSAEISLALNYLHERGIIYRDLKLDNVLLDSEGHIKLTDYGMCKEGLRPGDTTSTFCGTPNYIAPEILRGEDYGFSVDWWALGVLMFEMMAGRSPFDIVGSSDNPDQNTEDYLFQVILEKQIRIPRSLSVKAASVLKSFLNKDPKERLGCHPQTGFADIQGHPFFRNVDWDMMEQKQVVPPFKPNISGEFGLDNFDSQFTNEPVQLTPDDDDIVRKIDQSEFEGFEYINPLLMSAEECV

[6] = target: T1, Protein kinase C iota type (Homo sapiens); settings: at 10 µM
[7] = target: T2, Serine/threonine-protein kinase D1 (Homo sapiens) (UniProt Q15139); settings: at 10 µM
T2 sequence (whole entry): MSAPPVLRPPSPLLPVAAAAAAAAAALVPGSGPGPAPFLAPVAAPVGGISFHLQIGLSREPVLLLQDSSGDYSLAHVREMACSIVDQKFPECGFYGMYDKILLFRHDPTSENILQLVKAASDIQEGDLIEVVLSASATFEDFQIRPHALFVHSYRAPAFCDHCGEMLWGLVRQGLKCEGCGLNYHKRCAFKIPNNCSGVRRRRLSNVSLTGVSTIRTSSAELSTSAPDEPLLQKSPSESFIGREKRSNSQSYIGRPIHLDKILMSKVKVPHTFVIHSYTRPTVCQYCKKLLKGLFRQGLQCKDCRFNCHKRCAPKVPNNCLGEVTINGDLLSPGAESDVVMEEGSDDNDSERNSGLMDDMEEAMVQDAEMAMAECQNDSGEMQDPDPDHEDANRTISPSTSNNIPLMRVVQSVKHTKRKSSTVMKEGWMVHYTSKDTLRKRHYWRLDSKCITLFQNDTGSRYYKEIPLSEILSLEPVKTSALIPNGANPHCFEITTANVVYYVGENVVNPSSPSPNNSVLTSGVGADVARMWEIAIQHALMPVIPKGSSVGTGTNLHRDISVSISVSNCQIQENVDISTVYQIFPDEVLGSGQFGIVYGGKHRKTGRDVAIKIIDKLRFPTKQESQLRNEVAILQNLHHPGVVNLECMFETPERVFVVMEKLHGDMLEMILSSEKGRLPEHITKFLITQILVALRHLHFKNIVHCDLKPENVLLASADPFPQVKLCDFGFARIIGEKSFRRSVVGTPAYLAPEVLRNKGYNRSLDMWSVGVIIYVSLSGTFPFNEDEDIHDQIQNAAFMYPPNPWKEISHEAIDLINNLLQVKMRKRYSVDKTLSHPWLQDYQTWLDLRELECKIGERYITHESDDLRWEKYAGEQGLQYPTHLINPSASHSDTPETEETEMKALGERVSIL

[8] = target: T3, cGMP-dependent protein kinase 1 (Homo sapiens) (UniProt Q13976); settings: at 1 µM
T3 sequence (whole entry): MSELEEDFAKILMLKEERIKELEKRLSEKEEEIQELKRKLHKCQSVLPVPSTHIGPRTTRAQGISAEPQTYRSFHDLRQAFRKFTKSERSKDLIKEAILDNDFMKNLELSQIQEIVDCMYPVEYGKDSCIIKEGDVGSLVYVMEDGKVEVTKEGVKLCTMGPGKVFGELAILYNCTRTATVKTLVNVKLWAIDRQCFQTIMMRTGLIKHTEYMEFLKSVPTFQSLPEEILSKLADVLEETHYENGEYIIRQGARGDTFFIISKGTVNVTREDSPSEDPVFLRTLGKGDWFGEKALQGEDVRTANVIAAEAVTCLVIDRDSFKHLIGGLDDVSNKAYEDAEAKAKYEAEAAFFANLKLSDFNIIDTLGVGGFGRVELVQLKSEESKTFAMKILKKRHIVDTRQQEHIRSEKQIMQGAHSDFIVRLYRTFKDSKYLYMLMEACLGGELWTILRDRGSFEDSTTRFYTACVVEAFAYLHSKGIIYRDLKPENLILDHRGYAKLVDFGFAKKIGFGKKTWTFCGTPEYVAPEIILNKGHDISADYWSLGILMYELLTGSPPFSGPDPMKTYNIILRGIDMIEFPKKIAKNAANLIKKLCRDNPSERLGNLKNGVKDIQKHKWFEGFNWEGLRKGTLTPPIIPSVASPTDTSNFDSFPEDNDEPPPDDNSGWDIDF

[9] = target: T3, cGMP-dependent protein kinase 1 (Homo sapiens); settings: at 10 µM
[10] = target: T3, cGMP-dependent protein kinase 1 (Homo sapiens); settings: at 1 µM; remark: listed apart in the source
[11] = target: T3, cGMP-dependent protein kinase 1 (Homo sapiens); settings: at 10 µM; remark: listed apart in the source
[12] = target: T4, MAP kinase-activated protein kinase 5 (Homo sapiens) (UniProt Q8IW41); settings: at 1 µM
T4 sequence (whole entry): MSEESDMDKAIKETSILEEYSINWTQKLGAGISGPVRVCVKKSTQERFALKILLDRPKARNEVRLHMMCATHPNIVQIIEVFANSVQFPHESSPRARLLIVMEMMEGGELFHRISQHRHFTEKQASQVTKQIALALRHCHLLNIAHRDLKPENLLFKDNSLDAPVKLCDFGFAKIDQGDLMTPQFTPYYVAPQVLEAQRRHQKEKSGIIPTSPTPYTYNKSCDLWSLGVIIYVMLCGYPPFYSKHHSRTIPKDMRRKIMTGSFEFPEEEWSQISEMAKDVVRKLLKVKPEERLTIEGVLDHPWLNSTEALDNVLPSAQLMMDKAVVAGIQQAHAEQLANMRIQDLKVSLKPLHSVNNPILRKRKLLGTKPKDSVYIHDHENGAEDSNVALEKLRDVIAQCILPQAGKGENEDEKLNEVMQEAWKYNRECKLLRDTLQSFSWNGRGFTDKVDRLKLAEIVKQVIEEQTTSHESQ

[13] = target: T4, MAP kinase-activated protein kinase 5 (Homo sapiens); settings: at 10 µM
[14] = target: T2, Serine/threonine-protein kinase D1 (Homo sapiens); settings: at 1 µM
[15] = target: T5, Serine/threonine-protein kinase D2 (Homo sapiens) (UniProt Q9BZL6); settings: at 1 µM
T5 sequence (whole entry): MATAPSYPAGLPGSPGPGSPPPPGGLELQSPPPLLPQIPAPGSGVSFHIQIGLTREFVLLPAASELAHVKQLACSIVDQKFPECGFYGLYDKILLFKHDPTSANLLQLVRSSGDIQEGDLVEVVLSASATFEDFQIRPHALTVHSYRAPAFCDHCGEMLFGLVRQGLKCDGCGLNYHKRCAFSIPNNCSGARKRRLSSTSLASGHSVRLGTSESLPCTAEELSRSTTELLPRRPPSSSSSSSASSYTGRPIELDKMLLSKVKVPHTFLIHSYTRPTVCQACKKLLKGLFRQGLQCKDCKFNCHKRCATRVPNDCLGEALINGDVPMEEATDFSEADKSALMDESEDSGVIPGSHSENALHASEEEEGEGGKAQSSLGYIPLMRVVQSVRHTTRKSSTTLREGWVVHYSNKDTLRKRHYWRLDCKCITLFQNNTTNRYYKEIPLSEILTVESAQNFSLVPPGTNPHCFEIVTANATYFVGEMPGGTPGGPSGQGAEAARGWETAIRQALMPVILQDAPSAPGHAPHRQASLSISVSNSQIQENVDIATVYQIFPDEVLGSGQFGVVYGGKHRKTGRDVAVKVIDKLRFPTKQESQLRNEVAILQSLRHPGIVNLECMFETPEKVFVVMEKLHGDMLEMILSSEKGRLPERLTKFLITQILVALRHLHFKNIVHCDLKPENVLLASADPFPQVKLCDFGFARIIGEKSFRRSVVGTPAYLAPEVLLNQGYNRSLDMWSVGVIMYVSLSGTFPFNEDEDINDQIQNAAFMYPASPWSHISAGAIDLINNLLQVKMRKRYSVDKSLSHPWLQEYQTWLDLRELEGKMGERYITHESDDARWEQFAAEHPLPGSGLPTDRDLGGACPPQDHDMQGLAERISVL

[16] = target: T5, Serine/threonine-protein kinase D2 (Homo sapiens); settings: at 10 µM
[17] = target: Serine/threonine-protein kinase N2 (Homo sapiens) (UniProt Q16513); settings: at 1 µM
Sequence of Serine/threonine-protein kinase N2 (Homo sapiens) (Q16513 whole entry, looked up): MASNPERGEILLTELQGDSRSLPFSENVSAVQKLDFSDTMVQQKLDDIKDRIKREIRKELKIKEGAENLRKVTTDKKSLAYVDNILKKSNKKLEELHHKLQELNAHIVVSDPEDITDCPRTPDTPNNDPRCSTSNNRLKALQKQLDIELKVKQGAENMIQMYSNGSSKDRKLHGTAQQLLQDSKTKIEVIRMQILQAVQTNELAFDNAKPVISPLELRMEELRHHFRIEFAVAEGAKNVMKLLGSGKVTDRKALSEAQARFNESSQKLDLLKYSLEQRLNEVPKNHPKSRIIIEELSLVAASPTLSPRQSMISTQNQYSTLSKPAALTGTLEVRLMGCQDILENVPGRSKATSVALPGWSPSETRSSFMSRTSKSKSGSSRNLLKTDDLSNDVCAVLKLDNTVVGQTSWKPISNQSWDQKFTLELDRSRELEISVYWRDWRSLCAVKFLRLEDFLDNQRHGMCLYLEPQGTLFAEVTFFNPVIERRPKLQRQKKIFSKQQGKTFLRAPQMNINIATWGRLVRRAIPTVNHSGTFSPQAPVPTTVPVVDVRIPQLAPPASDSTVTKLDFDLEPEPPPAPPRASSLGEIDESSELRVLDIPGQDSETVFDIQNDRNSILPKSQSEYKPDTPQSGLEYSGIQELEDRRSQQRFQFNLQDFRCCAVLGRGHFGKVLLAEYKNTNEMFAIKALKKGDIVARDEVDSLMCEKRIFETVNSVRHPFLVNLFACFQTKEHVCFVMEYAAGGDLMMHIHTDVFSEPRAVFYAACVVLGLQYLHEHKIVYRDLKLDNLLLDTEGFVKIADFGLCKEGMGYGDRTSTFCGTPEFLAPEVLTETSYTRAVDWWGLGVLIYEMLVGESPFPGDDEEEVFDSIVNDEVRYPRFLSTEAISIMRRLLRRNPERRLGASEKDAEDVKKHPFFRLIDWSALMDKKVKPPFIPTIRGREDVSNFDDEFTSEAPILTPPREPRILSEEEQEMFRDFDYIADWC

[18] = target: Serine/threonine-protein kinase N2 (Homo sapiens) (UniProt Q16513); settings: at 10 µM
[19] = target: Tyrosine-protein kinase FRK (Homo sapiens) (UniProt P42685); settings: at 1 µM
Sequence of Tyrosine-protein kinase FRK (Homo sapiens) (P42685 whole entry): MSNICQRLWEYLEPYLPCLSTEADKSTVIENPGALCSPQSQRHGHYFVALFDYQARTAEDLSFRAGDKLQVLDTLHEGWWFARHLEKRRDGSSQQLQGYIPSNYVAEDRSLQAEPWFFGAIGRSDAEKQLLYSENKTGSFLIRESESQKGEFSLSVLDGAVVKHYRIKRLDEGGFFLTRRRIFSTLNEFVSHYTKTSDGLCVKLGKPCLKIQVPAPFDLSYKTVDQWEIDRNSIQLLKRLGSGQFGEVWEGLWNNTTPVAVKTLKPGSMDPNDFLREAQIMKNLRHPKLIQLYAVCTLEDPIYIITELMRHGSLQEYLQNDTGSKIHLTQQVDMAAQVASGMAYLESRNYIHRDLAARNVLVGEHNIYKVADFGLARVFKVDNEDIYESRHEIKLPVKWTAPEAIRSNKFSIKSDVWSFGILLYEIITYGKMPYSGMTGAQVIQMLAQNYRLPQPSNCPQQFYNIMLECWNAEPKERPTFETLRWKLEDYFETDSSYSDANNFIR

[20] = target: Tyrosine-protein kinase FRK (Homo sapiens) (UniProt P42685); settings: at 10 µM

Sequence of Protein kinase C eta type (Homo sapiens) (P24723 whole entry): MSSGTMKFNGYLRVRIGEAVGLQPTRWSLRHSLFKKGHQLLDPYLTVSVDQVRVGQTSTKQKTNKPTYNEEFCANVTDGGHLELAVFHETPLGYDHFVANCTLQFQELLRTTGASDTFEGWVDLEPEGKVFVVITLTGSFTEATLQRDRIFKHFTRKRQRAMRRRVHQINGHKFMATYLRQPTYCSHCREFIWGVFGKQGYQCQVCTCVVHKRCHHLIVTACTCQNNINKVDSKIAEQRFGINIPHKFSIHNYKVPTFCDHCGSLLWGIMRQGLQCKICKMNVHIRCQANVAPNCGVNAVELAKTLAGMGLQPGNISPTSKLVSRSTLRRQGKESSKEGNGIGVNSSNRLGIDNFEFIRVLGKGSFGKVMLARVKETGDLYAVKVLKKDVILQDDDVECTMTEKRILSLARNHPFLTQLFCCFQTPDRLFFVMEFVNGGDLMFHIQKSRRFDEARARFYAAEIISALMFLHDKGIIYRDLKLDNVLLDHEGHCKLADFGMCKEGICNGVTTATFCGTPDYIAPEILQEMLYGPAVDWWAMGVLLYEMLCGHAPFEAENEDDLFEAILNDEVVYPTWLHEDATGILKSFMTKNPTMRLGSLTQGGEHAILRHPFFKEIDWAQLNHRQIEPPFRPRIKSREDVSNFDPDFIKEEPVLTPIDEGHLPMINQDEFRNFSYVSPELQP
Sequence of Protein kinase C theta type (Homo sapiens) (Q04759 whole entry, looked up): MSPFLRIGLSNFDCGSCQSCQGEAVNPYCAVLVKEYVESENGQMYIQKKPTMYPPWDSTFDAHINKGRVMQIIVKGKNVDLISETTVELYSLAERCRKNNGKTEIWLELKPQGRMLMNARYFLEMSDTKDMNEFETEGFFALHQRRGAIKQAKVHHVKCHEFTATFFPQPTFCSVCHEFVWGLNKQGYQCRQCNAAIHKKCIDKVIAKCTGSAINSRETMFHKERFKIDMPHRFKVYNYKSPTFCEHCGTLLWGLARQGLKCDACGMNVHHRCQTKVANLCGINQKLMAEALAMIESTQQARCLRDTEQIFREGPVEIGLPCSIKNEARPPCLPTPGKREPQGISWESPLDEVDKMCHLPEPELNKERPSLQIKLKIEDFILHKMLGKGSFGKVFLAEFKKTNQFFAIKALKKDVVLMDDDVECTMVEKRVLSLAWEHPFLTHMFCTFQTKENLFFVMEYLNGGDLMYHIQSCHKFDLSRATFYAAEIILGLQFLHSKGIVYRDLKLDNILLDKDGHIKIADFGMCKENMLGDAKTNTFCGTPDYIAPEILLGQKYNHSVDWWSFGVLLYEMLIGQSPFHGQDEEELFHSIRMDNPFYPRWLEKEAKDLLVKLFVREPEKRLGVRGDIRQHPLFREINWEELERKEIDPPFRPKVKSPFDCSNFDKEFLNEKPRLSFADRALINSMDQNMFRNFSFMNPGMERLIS

`c1ccc(-c2n[nH]c3c2oc2ccccc23)cc1` showed a residual activity [1] of 91%, a residual activity [2] of 85% and a residual activity [3] of 98%. For the same molecule, the residual activity [4] was 96%, the residual activity [5] was 90% (inactive) and the residual activity [6] was 79%. It also gave a residual activity [7] of 72%, a residual activity [8] of 99% and a residual activity [9] of 100%. It also gave a residual activity [10] of 75%, a residual activity [11] of 93% and a residual activity [12] of 97%. For the same molecule, the residual activity [13] was 58%.

`O=C1NC(=O)/C(=C/c2ccc3c(c2)OC(F)(F)O3)S1` was tested, and the residual activity [1] was 120%, the residual activity [2] was 89% and the residual activity [3] was 109%. For the same molecule, the residual activity [4] was 100%, the residual activity [5] was 90% (inactive) and the residual activity [6] was 80%. For the same molecule, the residual activity [14] was 105%, the residual activity [7] was 77% and the residual activity [15] was 107%. It also gave a residual activity [16] of 99%, a residual activity [8] of 105% and a residual activity [9] of 108%. It also gave a residual activity [10] of 72%, a residual activity [11] of 52% and a residual activity [12] of 106%. The residual activity [13] was 37%, the residual activity [17] was 117% and the residual activity [18] was 97%. For the same molecule, the residual activity [19] was 101% and the residual activity [20] was 107%.

`N#CC(C#N)=C(N)/C(C#N)=C/c1ccc(O)cc1` was tested, and the residual activity [1] was 118%, the residual activity [2] was 81% and the residual activity [5] was 81% (inactive). For the same molecule, the residual activity [6] was 75%, the residual activity [14] was 93% and the residual activity [13] was 92%. For the same molecule, the residual activity [18] was 117% and the residual activity [20] was 91%.

With `O=C(Nc1cccc(Nc2cc(Nc3cccc(C(F)(F)F)c3)ncn2)c1)C1CC1` the residual activity [1] was 117%, the residual activity [2] was 87% and the residual activity [4] was 80%. For the same molecule, the residual activity [5] was 97% (inactive), the residual activity [6] was 111% and the residual activity [14] was 99%. It also gave a residual activity [7] of 88%, a residual activity [15] of 107% and a residual activity [16] of 110%. For the same molecule, the residual activity [8] was 117%, the residual activity [9] was 100% and the residual activity [10] was 81%. The residual activity [11] was 88%, the residual activity [12] was 110% and the residual activity [13] was 24%. The residual activity [17] was 93%, the residual activity [18] was 93% and the residual activity [19] was 101%. The residual activity [20] was 73%.

Work on `COc1cc2ncc(-c3ccccc3)nc2cc1OC` yielded a residual activity [6] of 68%, a residual activity [15] of 96% and a residual activity [16] of 99%. The residual activity [12] was 125%, the residual activity [13] was 85% and the residual activity [19] was 90%. It also gave a residual activity [20] of 90%.

`CC(=O)c1ccc(N2CCOCC2)cc1O` was tested, and the residual activity [1] was 92%, the residual activity [2] was 84% and the residual activity [3] was 109%. The residual activity [4] was 102%, the residual activity [5] was 84% (inactive) and the residual activity [6] was 106%. For the same molecule, the residual activity [14] was 92%, the residual activity [7] was 95% and the residual activity [15] was 93%. It also gave a residual activity [16] of 109%, a residual activity [12] of 77% and a residual activity [13] of 109%. The residual activity [17] was 100%, the residual activity [18] was 109% and the residual activity [19] was 109%. The residual activity [20] was 99%.

For `Nc1nc(Nc2ccc(S(N)(=O)=O)cc2)nn1C(=S)Nc1c(F)cccc1F`, the residual activity [1] was 30%, the residual activity [2] was 4% and the residual activity [3] was 10%. For the same molecule, the residual activity [4] was 2%, the residual activity [6] was 80% and the residual activity [14] was 2%. The residual activity [7] was 4%, the residual activity [15] was 45% and the residual activity [16] was 6%. It also gave a residual activity [12] of 32%, a residual activity [13] of 2% and a residual activity [17] of 5%. For the same molecule, the residual activity [18] was 2%, the residual activity [19] was 20% and the residual activity [20] was 0%.

In the case of `c1ccc(-c2n[nH]cc2-c2ccnc3ccccc23)nc1`, the residual activity [1] was 92%, the residual activity [2] was 77% and the residual activity [3] was 97%. For the same molecule, the residual activity [4] was 86%, the residual activity [5] was 81% (inactive) and the residual activity [6] was 91%. The residual activity [14] was 65%, the residual activity [7] was 22% and the residual activity [15] was 101%. For the same molecule, the residual activity [16] was 66%, the residual activity [12] was 73% and the residual activity [13] was 90%. The residual activity [17] was 89%, the residual activity [18] was 103% and the residual activity [19] was 84%. It also gave a residual activity [20] of 25%.
